Pol iota inh – inhibitors of human DNA polymerase iota | Q9UNA4 | Pol iota fluorescent replication assay, 10 min | Potency, µM (titrated, usually from 115 µM), for the others: at the top dose activity, negative = inhibition, actives largely listed as inhibitors | 390,000 tested, 1% active | AID 588590; also: potency is read from the fitted curve at half-maximal effect
Target sequence (Q9UNA4 whole entry, looked up): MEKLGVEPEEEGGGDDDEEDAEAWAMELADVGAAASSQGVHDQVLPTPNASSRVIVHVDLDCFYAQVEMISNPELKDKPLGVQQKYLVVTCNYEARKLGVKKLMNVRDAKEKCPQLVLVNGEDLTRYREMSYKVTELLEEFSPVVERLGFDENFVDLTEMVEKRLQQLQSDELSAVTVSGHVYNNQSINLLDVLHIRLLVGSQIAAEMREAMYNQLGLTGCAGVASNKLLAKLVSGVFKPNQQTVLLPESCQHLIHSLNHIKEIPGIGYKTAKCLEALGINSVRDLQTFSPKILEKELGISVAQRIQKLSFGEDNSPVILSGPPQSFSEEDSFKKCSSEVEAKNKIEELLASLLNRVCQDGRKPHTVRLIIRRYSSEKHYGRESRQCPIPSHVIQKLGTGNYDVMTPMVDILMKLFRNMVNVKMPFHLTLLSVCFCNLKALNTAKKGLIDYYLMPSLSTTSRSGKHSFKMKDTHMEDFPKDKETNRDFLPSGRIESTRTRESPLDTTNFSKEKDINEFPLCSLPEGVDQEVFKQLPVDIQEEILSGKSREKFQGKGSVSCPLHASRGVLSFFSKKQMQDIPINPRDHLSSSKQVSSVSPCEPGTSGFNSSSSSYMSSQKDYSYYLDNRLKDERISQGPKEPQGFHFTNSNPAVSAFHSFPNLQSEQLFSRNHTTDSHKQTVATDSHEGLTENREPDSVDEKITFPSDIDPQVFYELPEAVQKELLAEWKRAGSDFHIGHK
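Pol iota at 10 nM preincubated 15 min with compounds at room temperature; reaction started with fluorescent substrate, 50 nM final. Fluorescence read kinetically at 0 and 10 min; buffer-only wells as negative control.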
Pol kappa inh-1 – blocks human DNA polymerase kappa activity. Q9UBT6. purified Pol kappa, fluorescent DNA synthesis assay, 10 min. Potency, µM (titrated, usually from 107 µM), for inactives: at the highest dose activity, negative = inhibition, hits mostly inhibitors. 400,000 tested, 0.53% active. AID 588579; also: potency is read from the fitted curve at half-maximal effect; % is scaled to controls: 0 for no effect and ±100 for the full control effect
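50 nM final substrate added after 15 min RT preincubation of 10 nM Pol kappa with compound; fluorescence read at 0 and 10 min.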
12-LOX inh – inhibitors of human 12S-lipoxygenase ALOX12 | 580,000 tested, 1.1% active | purified 12hLO, xylenol orange hydroperoxide absorbance | Potency, µM (doses to about 108 µM), inactives show at the highest dose activity change, negative = inhibition, actives largely listed as inhibitors | P18054; also: potency is read from the fitted curve at half-maximal effect; % is scaled to controls: 0 for no effect and ±100 for the full control effect
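Hydroperoxide product was detected by ferrous iron/xylenol orange as the 573 to 405 nm absorbance ratio. Arachidonic acid at 40 uM (final) was turned over for 30 min at room temperature by 150 nM human 12hLO, pH 7.0 Hepes buffer, after 15 min compound preincubation.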
Pol beta inh – inhibitors of human DNA polymerase beta; P06746; Pol beta primer extension/strand displacement, fluorescence kinetic; Potency, µM (highest dose often 114 µM), for inactives: top-dose activity change, negative = inhibition, most hits filed as inhibitors; 340,000 tested, 1.3% active; also: potency is read from the fitted curve at half-maximal effect; % is scaled to controls: 0 for no effect and ±100 for the full control effect
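Homogeneous kinetic assay of primer extension and strand displacement by 10 nM Pol beta, preincubated 15 min at room temperature with compound before 50 nM substrate (final) was added. Read at 0 and 10 min; four-parameter Hill fit.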
PI5P4K alpha inh – PI5P4K alpha (human) kinase inhibition; max response, %; 330,000 tested, 1.2% active; P48426; AID 652105; PI5P4Kalpha enzyme, ADP-Glo luminescence, 60 min; active compounds read low; active = max response of -50% or lower; inconclusive = between -30% and -50%; inactive = -30% or higher; also: value at the top dose of about 77 µM; % is scaled to controls: 0 for no effect and ±100 for the full control effect
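ADP-Glo luminescence end-point read after a 60 min room-temperature kinase reaction of PI5P4Kalpha plus substrate, initiated with ATP at 5 microM final. Buffer: 0.038 M HEPES pH 7.4, EGTA, 0.1% CHAPS, 5% DMSO.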
Pol eta inh-1 – DNA polymerase eta (human) inhibition; recombinant Pol eta, fluorescent DNA replication assay; Potency, µM (titrated, usually from 114 µM), for the others: at the highest dose activity change, negative = inhibition, actives largely listed as inhibitors; 390,000 tested, 1.2% active; Q9Y253; also: potency is read from the fitted curve at half-maximal effect; % is scaled to controls: 0 for no effect and ±100 for the full control effect
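Pol eta at 10 nM preincubated with compounds 15 min at room temperature; reaction started with fluorescent substrate (50 nM final) and read kinetically at 0 and 10 min.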
Pol iota confirm – Confirm cherry-picked inhibitors of human polymerase iota | shares compounds with Pol kappa inh-1 | Pol iota primer extension, TAMRA/BHQ fluorescence | Potency, µM, actives largely listed as inhibitors | 1,500 tested, 77% active; also: potency is read from the fitted curve at half-maximal effect
GALK inh confirm – galactokinase (human) inhibition, confirmation; shares compounds with Pol eta inh-1; purified GALK, Kinase-Glo ATP depletion luminescence; Potency, µM (top dose mostly 115 µM), without a hit: at the top dose activity, negative = inhibition, hits mostly inhibitors; 150 tested, 70% active; AID 2015
Redox cycling – counter-screen for GALK inhibitors: redox cycling H2O2 generation. shares compounds with Pol eta inh-1. Phenol red-HRP H2O2 redox cycling, absorbance 600 nm. Potency, µM (top dose mostly 115 µM), for inactives: top-dose activity change, negative = H2O2 signal, actives largely listed as inhibitors. 150 tested, 40% active
HEK293 tox – HEK-293 cytotoxicity, GALK inhibitor secondary. shares compounds with Pol eta inh-1. HEK-293 viability, ATP luminescence (CellTiter-Glo), 24/48 h. Potency, µM (highest dose often 46.1 µM), for inactives: at the top dose activity change, negative = cytotoxicity, usual class: inhibitors. 170 tested, 10% active. AID 2547; also: potency is read from the fitted curve at half-maximal effect; % is scaled to controls: 0 for no effect and ±100 for the full control effect
Pol kappa inh-2 – confirmation of human DNA polymerase kappa inhibitors; shares compounds with Pol eta inh-1; purified Pol-kappa, fluorescent strand-displacement substrate; Potency, µM, most hits filed as inhibitors; 920 tested, 76% active; AID 720501; also: potency is read from the fitted curve at half-maximal effect
Pol eta inh-2 – Pol eta (human) inhibition, cherry-pick confirmation. 2,600 tested, 64% active. Potency, µM, hits mostly inhibitors. Pol eta primer extension, TAMRA/BHQ fluorescence, 10 min. shares compounds with Pol eta inh-1; also: potency is read from the fitted curve at half-maximal effect
Active calls of the source: *; i = inactive; ? = inconclusive; nt = no result shown; ! = repeats disagree; [ ] = remark or other dose. Only some compounds are listed: those with a hit (about 2.9% of all), similar ones and a draw of the others. Unless noted, calls follow the shape of the dose curve; as a rule, active = well fitted curve in the direction sought with a large enough effect; inconclusive = small, poorly fitted or top-dose-only effect, or another doubt; inactive = no such curve, though single readings can be large; an effect the other way counts as inactive or inconclusive.

SMILES | Pol iota inh | Pol kappa inh-1 | 12-LOX inh | Pol beta inh | PI5P4K alpha inh | Pol eta inh-1 | Pol eta inh-2 | others
Cc1c(Cl)cccc1N1C(=O)NC(=O)/C(=C\c2cc(C)n(-c3cccc(C(=O)O)c3C)c2C)C1=O | 11µM* | 79µM* | ? | ? | -25 | 35µM* | ?
Cc1ccc(S(=O)(=O)Cc2ccc(C(=O)N3CCC4(CC3)OCCO4)o2)cc1 | ? | ? | -14% | 10µM* | -5 | 13µM* | ?
CN(C)c1ccc(/C=C2\C(=O)NC(=O)N(Cc3ccc(F)cc3)C2=O)cc1 | 19% | -5% | -30% | 23% | -22 | -4% | nt
O=C1NC(=O)N(Cc2ccc(F)cc2)C(=O)/C1=C\c1ccoc1 | 14µM* | 25µM* | ? | ? | -93* | 22µM* | 30* | Pol iota confirm=19*;Pol kappa inh-2=17*
Clc1ccc(COC(Cn2ccnc2)c2ccc(Cl)cc2Cl)cc1 (stereo not drawn) | 9% | ? | ? | 15% | 20 | -27% | nt
CCN1/C(=C/C=C/C2=[N+](CC)c3ccccc3C2(C)C)C(C)(C)c2ccccc21 | nt | nt | ? | nt | ? | 32µM* | 67* | Pol iota confirm=38*;Pol kappa inh-2=67*
CCn1nc(-c2ccccc2)nc2c(=O)n(C)c(=O)nc1-2 | -103% | -8% | nt | ? | -8 | 0.79µM* | nt | GALK inh confirm=0.6µM*;Redox cycling=0.67µM*;HEK293 tox=?
CCCCc1ccc(C(=O)O)nc1 | -29% | 1%[60.1 µM] | 6% | 5%[57.1 µM] | 0 | -6% | nt
O=c1cc(-c2ccc(O)c(O)c2)oc2c(C3O[C@H](CO)[C@@H](O)[C@H](O)[C@H]3O)c(O)cc(O)c12 (stereo partly drawn) | 28µM* | 20µM* | ? | 20µM* | -23 | ? | ? | Pol kappa inh-2=19*
Clc1ccc(C(c2ccc(Cl)cc2)n2cc[n+](CC(OCc3ccc(Cl)cc3Cl)c3ccc(Cl)cc3Cl)c2)cc1 (stereo not drawn) | ? | -12%[60.1 µM] | 39µM*! | 1%[57.1 µM] | 0 | ? | nt | Pol kappa inh-2=67*
O=C(O)CC1OCC=C2CN3CCC45c6ccccc6NC4C1C2CC35 (stereo not drawn) | ? | -28% | -11% | -25% | -5 | 8% | nt
O=C1NCCCCCCN(Cc2ccccn2)[C@H]2CCC[C@@H]12 | nt | nt | i | nt | nt | nt | nt
Cc1nc(-c2cccs2)cc([C@H]2CN3CC[C@H]2C[C@@H]3CNC(=O)C2CC2)n1 | nt | nt | 4%[176 µM] | nt | nt | nt | nt
N#Cc1ccc(NC(=O)CN2CCc3sccc3C2c2cccs2)cc1Cl (stereo not drawn) | nt | nt | 14% | nt | nt | nt | nt
COc1cc(O)c(C(=O)O)c(-c2cc(O)c(O)cc2C)c1 | ? | ? | 3.2µM* | 20µM* | -23 | 10µM* | ?
CCc1ccc(N2C(=O)NC(=O)/C(=C\c3cccn3CCOc3ccc(C(C)C)cc3)C2=O)cc1 | ? | 5% | ? | 0% | -23 | -20% | nt
COc1cccc(CC(=O)N2CCN(CC(=O)NC(C)(C)C)CC2)c1 | nt | nt | 12% | nt | nt | nt | nt
Cc1c(C(c2ccc(F)cc2)c2c(O)c3ccccc3oc2=O)c(=O)n(-c2ccccc2)n1C (stereo not drawn) | -19% | -9% | ? | 0% | 15 | -16% | nt
N#CC(C#N)=Cc1ccc(C=C(C#N)C#N)cc1 | ? | -37% | ? | ? | -21 | 45µM* | ?
CC(C)c1ccc(C(c2c(O)c3ccccc3oc2=O)c2c(O)c3ccccc3oc2=O)cc1 | nt | nt | 7.1µM* | nt | -15 | 22µM* | ? | Pol iota confirm=?;Pol kappa inh-2=38*
O=C(c1ccc2c(c1)N(Cc1cccc(F)c1)C(=O)c1ccccc1S2)N1CCC2(CC1)OCCO2 | -18% | -5%[60.1 µM] | ? | 22µM* | nt | ? | ? | Pol kappa inh-2=?
COc1ccc(N2C(=O)/C(=C/c3ccc(C)o3)C(=O)NC2=S)cc1 | 25µM* | -96% | 13µM* | 35µM* | ? | 13µM* | 30* | Pol kappa inh-2=17*
COc1ccc(-c2nc3ccccc3c(=O)n2-c2ccc(OC)cc2)cc1 | -6% | -8% | -10% | 4% | 0 | -18% | nt
CCOc1ccc(N2C(=O)/C(=C/c3ccc(C)o3)C(=O)NC2=S)cc1 | 8.9µM* | 28µM* | ? | 28µM* | -76* | 4µM* | 30*
O=C(O)CCC(=O)NCCC1=c2ccccc2=N/C1=C\c1c(O)n(Cc2ccc(F)cc2)c(=S)[nH]c1=O | ? | ? | ? | -8% | -85* | 50µM* | ?
Cc1cc(/C=C2\C(=O)NC(=O)N(c3cccc(F)c3)C2=O)c(C)n1-c1ccc(C(=O)O)c(Cl)c1 | ? | ? | 7.9µM* | 25µM* | ? | 14µM* | 34*
CCn1ncc(-c2ccnc3cc(C(=O)O)nn23)c1C | 35µM* | -20% | ? | ? | ? | 25µM* | ?
O=C(NCC[C@@H]1C[C@@H]2C=C[C@H]1C2)c1cn(Cc2ccccc2Cl)nn1 | nt | nt | 9% | nt | nt | nt | nt
COc1ccc(N2C(=O)CC(=O)NC2=O)cc1 | -10% | -9% | -19% | -14% | nt | -6% | nt
O=C(O)CC1OCC=C2CN3CCC45C6=CC(=O)C(=O)C([N+](=O)[O-])=C6NC4C1C2CC35 (stereo not drawn) | 1.8µM*! | 40µM* | nt | ? | 1 | 5µM* | nt | GALK inh confirm=11µM*;Redox cycling=5.3µM*;HEK293 tox=-1%
